Measurements reported in PMC7862700, “An all-to-all approach to the identification of sequence-specific readers for epigenetic DNA modifications on cytosine”.

Experiments:
Assay in all cases: DAPPL (digital affinity profiling via proximity ligation, sequencing); 10 mM Tris-HCl pH 7.5, 50 mM NaCl, 1 mM DTT, 4% glycerol, room temperature, 30 min; GST-TFs on glutathione beads, 16-mer random dsDNA library, 0.1% formaldehyde crosslink after washing; high values mean tight binding
Conditions in all cases: protein: recombinant; tags: N-terminal GST; dsDNA, one strand shown
FEV = biological target: T1, FEV (Homo sapiens, UniProt Q99581 1-238)
T1 sequence: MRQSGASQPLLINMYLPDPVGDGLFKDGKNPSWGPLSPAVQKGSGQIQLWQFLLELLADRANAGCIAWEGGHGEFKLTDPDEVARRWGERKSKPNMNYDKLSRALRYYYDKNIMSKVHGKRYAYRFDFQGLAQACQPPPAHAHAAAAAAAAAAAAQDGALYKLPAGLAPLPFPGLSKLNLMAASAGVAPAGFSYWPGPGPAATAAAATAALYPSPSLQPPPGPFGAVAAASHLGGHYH
Outline: (§1)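 Beads coated with glutathione captured GST-fused human transcription factors that had been expressed in yeast, and the factors were then given DNA barcodes and pooled with a tag-only sample. The pools were incubated with 200 nmole of a random double-stranded 16-mer DNA library in Tris/NaCl/DTT/glycerol buffer for 30 min at room temperature, washed, crosslinked with 0.1% formaldehyde and proximity-ligated with BsaI/T4 ligase at 37 °C for 1 h. PCR amplification and Illumina NextSeq500 sequencing came last. Binding signal is each hexamer's read frequency for a factor divided by its frequency for the tag-only sample.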

ETV5 = ETV5 (Homo sapiens, UniProt P41161 1-510)
Outline: as §1

SPIC = biological target: T2, SPIC (Homo sapiens, UniProt Q8N5J4 1-248)
T2 sequence: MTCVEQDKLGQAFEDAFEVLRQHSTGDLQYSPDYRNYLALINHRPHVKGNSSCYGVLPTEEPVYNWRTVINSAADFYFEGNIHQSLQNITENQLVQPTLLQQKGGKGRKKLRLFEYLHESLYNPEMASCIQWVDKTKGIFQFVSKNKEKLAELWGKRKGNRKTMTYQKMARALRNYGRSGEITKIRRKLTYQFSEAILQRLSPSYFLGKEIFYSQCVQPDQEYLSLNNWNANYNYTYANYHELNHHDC
Outline: as §1

ELF4 = ELF4 (Homo sapiens, UniProt Q99607 1-663)
Outline: as §1

ELK4 = biological target: T3, ELK4 (Homo sapiens, UniProt P28324-2 1-405)
T3 sequence: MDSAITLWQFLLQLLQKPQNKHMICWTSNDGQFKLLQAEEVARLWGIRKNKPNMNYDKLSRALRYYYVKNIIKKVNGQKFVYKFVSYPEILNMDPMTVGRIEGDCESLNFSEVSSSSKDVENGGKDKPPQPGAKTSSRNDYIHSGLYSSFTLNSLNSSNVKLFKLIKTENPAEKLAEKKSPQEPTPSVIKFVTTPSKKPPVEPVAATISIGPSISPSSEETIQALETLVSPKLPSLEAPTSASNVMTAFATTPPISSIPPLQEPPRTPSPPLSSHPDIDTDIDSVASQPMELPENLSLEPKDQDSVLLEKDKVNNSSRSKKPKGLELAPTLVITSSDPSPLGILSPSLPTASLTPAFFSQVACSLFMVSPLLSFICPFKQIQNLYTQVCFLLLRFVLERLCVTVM
Outline: as §1

ETV2 = biological target: T4, ETV2 (Homo sapiens, UniProt O00321 1-342)
T4 sequence: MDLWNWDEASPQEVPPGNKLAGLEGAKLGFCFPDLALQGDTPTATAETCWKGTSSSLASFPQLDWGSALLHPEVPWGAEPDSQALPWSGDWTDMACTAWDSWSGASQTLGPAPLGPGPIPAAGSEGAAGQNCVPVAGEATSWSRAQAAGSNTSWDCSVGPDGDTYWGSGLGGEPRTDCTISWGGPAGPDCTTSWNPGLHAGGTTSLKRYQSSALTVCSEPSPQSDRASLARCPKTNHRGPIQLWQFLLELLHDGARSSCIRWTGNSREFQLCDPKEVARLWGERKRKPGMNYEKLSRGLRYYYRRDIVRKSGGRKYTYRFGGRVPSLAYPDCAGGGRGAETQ
Outline: as §1

ELF3 = biological target: T5, ELF3 (Homo sapiens, UniProt P78545 1-371)
T5 sequence: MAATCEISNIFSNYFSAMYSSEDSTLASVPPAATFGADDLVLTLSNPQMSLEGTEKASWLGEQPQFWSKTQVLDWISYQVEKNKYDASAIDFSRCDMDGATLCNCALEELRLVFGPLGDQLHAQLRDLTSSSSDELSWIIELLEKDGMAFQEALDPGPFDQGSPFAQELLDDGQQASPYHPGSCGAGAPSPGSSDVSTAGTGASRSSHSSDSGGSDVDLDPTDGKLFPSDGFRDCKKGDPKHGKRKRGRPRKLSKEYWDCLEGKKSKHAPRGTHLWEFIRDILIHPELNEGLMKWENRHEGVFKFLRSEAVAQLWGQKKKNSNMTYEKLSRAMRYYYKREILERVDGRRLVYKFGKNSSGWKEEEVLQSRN
Outline: as §1

ETV1 = ETV1 (Homo sapiens, UniProt P50549 1-477)
Outline: as §1

ERF = biological target: T6, ERF (Homo sapiens, UniProt P50548 1-548)
T6 sequence: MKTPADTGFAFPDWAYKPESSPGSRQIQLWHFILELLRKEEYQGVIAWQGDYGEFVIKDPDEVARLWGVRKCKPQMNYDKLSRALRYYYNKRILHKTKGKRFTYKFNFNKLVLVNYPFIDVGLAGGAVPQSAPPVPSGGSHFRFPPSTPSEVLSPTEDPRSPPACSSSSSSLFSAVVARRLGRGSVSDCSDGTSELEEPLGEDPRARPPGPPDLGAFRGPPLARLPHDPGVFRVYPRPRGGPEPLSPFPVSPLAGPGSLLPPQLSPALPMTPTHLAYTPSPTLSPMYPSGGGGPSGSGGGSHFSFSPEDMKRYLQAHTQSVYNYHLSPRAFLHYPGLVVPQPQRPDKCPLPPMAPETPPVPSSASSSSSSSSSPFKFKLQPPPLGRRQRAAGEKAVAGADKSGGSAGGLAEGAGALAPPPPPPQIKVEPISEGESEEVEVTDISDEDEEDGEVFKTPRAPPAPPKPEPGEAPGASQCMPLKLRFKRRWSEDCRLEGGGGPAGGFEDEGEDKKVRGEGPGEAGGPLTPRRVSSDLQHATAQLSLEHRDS
Outline: as §1

ETV3L = biological target: T7, ETV3L (Homo sapiens, UniProt Q6ZN32 1-361)
T7 sequence: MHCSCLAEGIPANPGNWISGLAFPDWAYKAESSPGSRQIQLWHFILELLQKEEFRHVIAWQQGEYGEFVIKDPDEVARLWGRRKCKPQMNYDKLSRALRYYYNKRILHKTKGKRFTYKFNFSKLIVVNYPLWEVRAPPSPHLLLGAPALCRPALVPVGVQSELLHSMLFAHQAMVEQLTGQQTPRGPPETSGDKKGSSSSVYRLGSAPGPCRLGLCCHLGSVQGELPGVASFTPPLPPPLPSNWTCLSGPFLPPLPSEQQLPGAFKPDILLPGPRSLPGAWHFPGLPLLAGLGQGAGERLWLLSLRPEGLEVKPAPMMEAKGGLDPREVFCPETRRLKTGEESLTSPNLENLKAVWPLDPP
Outline: as §1

ETS2 = biological target: T8, ETS2 (Homo sapiens, UniProt P15036 1-469)
T8 sequence: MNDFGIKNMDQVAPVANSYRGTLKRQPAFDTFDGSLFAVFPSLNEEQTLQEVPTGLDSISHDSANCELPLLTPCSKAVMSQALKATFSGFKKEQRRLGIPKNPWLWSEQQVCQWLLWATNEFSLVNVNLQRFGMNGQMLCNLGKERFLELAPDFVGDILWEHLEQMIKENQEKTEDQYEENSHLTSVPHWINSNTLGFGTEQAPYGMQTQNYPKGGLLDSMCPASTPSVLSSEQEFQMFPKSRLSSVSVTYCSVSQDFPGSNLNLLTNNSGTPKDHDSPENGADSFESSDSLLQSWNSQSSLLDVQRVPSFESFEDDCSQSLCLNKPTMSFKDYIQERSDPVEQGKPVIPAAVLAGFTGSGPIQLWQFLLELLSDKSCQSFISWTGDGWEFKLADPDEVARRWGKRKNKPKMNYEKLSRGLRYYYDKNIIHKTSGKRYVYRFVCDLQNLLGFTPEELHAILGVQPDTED
Outline: as §1

SPDEF = biological target: T9, SPDEF (Homo sapiens, UniProt O95238 1-335)
T9 sequence: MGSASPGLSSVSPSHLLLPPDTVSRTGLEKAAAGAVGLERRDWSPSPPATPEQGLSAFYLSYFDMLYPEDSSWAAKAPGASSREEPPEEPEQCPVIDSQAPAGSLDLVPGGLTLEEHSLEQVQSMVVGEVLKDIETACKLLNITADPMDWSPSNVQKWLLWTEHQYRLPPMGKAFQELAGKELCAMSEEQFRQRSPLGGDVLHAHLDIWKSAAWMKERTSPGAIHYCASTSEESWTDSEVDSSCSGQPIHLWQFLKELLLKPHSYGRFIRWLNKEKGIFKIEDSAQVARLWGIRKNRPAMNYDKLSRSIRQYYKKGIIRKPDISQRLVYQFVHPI
Outline: as §1

ETV7 = biological target: T10, ETV7 (Homo sapiens, UniProt Q9Y603 1-341)
T10 sequence: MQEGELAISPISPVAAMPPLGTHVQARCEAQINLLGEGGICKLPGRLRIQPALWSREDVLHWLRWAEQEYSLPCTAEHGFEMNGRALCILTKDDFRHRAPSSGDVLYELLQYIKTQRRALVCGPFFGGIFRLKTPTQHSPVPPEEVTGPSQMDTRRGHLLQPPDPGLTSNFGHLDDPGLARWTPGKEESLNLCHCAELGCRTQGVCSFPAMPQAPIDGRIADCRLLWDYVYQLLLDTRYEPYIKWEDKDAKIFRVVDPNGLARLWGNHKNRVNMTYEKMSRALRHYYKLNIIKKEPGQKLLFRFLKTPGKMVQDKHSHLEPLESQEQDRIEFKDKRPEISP
Outline: as §1

ELF5 = biological target: T11, ELF5 (Homo sapiens, UniProt Q9UKW6-2 1-255)
T11 sequence: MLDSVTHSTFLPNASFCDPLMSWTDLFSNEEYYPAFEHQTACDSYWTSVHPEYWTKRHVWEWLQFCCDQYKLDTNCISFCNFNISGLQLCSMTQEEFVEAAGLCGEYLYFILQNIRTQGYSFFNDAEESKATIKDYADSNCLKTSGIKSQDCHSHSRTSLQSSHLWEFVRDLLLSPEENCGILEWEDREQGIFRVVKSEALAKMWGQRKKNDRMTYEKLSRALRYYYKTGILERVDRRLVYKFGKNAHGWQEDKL
Outline: as §1

ETV3 = biological target: T12, ETV3 (Homo sapiens, UniProt P41162-2 1-143)
T12 sequence: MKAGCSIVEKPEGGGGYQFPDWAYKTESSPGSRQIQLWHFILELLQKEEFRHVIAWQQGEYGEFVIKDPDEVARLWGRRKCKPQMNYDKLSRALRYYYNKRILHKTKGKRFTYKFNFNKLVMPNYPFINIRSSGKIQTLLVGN
Outline: as §1

ETV6 = ETV6 (Homo sapiens, UniProt P41212 1-452)
Outline: as §1

ETV6, sequence (P41212 whole entry): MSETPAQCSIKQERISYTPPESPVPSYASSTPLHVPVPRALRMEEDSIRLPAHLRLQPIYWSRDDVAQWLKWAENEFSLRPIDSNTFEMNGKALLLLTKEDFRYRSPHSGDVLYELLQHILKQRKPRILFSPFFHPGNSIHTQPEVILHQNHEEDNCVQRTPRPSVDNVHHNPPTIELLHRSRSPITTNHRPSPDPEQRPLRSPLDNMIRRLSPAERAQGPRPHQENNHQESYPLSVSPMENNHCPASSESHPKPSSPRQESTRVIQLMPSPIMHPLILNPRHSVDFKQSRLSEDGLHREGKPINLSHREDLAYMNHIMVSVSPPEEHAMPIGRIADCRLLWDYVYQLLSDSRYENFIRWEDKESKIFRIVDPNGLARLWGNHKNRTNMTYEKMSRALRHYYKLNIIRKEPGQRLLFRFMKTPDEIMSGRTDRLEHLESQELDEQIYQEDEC
ELF4, sequence (Q99607 whole entry): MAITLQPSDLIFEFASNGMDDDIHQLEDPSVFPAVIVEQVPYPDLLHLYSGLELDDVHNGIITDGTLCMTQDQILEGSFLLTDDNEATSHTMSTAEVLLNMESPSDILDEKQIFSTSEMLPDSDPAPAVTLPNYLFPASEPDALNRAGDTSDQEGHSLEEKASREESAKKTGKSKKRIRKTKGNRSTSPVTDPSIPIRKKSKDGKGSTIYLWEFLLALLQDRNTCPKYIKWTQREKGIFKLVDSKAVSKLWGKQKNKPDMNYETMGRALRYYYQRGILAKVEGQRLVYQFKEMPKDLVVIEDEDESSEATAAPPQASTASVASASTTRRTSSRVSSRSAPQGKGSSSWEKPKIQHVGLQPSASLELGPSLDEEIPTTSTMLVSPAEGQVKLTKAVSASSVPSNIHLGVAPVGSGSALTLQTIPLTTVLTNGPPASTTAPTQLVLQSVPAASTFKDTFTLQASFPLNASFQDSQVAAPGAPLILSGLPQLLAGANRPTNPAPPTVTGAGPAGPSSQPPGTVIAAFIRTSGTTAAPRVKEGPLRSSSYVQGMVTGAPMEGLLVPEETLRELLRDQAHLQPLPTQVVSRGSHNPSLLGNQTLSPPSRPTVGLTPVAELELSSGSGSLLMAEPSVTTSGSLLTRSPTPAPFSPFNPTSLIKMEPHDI
ETV5, sequence (P41161 whole entry): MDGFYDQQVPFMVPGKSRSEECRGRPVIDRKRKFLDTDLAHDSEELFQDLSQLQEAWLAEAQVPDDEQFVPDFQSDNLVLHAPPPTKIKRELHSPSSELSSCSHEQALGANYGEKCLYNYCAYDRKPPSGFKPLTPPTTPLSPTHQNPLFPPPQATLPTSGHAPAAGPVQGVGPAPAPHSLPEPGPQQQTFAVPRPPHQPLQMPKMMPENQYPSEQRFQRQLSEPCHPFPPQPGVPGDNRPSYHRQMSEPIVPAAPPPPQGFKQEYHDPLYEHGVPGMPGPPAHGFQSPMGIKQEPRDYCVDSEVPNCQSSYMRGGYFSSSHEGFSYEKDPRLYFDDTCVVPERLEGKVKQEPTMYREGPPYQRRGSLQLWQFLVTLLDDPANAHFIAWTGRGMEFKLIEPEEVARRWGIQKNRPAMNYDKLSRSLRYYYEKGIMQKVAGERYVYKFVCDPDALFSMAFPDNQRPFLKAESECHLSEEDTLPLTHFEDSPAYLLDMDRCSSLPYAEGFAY
ETV1, sequence (P50549 whole entry): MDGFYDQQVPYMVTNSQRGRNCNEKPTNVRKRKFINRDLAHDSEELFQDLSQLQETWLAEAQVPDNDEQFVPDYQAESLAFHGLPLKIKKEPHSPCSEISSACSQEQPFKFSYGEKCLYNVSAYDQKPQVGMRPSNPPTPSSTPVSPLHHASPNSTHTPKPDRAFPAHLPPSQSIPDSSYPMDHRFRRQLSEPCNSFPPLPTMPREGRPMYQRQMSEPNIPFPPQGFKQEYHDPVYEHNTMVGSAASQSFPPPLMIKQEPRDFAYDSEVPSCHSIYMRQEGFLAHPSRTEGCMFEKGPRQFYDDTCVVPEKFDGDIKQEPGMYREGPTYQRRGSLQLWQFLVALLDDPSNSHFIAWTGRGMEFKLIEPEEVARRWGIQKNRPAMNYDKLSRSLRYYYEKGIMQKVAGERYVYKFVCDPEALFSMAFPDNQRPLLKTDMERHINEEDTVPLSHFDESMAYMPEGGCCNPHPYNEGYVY

Row | Sequence | binding signal (FEV) | binding signal (ETV5) | binding signal (SPIC) | binding signal (ELF4) | binding signal (ELK4) | binding signal (ETV2) | binding signal (ELF3) | binding signal (ETV1) | binding signal (ERF) | binding signal (ETV3L) | binding signal (ETS2) | binding signal (SPDEF) | binding signal (ETV7) | binding signal (ELF5) | binding signal (ETV3) | binding signal (ETV6)
1 | CGCCCC | 1.21 fold enrichment (6-mer frequency, TF over GST control) | 1.23 fold enrichment (6-mer frequency, TF over GST control) | 1.24 fold enrichment (6-mer frequency, TF over GST control) | 1.28 fold enrichment (6-mer frequency, TF over GST control) | 1.06 fold enrichment (6-mer frequency, TF over GST control) | 1.02 fold enrichment (6-mer frequency, TF over GST control) | 1.09 fold enrichment (6-mer frequency, TF over GST control) | 1.25 fold enrichment (6-mer frequency, TF over GST control) | 1.28 fold enrichment (6-mer frequency, TF over GST control) | 1.31 fold enrichment (6-mer frequency, TF over GST control) | 1.05 fold enrichment (6-mer frequency, TF over GST control) | 1.18 fold enrichment (6-mer frequency, TF over GST control) | 1.2 fold enrichment (6-mer frequency, TF over GST control) | 1.1 fold enrichment (6-mer frequency, TF over GST control) | 1.16 fold enrichment (6-mer frequency, TF over GST control) | 1.19 fold enrichment (6-mer frequency, TF over GST control)
2 | CGGATG | 2.16 fold enrichment (6-mer frequency, TF over GST control) | 1.71 fold enrichment (6-mer frequency, TF over GST control) | 1.48 fold enrichment (6-mer frequency, TF over GST control) | 1.36 fold enrichment (6-mer frequency, TF over GST control) | 1.31 fold enrichment (6-mer frequency, TF over GST control) | 1.39 fold enrichment (6-mer frequency, TF over GST control) | 1.48 fold enrichment (6-mer frequency, TF over GST control) | 1.74 fold enrichment (6-mer frequency, TF over GST control) | 1.39 fold enrichment (6-mer frequency, TF over GST control) | 1.62 fold enrichment (6-mer frequency, TF over GST control) | 1.83 fold enrichment (6-mer frequency, TF over GST control) | 3.14 fold enrichment (6-mer frequency, TF over GST control) | 1.41 fold enrichment (6-mer frequency, TF over GST control) | 1.75 fold enrichment (6-mer frequency, TF over GST control) | 1.75 fold enrichment (6-mer frequency, TF over GST control) | 1.5 fold enrichment (6-mer frequency, TF over GST control)
